# Sampled rows, rich in hits. Any-hit rate of the full collection: about 1.2%.
# GLA spleen mod: inhibitors or activators of human alpha-galactosidase in spleen homogenate. P06280. human spleen homogenate, 4MU-alpha-Gal fluorescence, 40 min. Potency, µM (titrated, usually from 80 µM), for the others: top-dose activity change, negative = inhibition, hits mostly inhibitors. 0.008% of 240,000 active. AID 2107;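 also: potency is read from the fitted curve at half-maximal effect; 0% = enzyme with vehicle and -100% = no enzyme basal signal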
#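 qHTS titration in buffer at pH 5.0. Alpha-galactosidase activity in spleen homogenate was measured via 4-methylumbelliferone release from 1 mM fluorogenic substrate after 40 min at 37C and a pH 10 stop. AC50 came from Hill fits of control-normalized data.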
# HTT ATP protect: protects HTT-Q103 PC12 cells, measured by ATP; PC12 HTT-Q103 induced, cytoprotection, ATP luminescence, 40 h; 0.14% of 230,000 active; Potency, µM (titrated, usually from 56.4 µM), inactives show cytoprotection (ATP increase), usual class: activators; also: potency is read from the fitted curve at half-maximal effect; % of control where 0% means no effect; nearly all actives have a fitted effect of over 45% in size
#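 Compounds added alongside 100 nM tebufenozide, which induces toxic Q103 huntingtin exon 1-GFP in stable PC12 cells; surviving cells quantified by luminescent ATP measurement. Medium: phenol red-free DMEM, 5% equine and 5% calf serum.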
# GLA inh pH 4.5: alpha-galactosidase A (human) inhibition, pH 4.5; purified enzyme, 4-MU-alpha-Gal fluorescence, pH 4.5; activity change, negative = inhibition, % at 105 µM; 230,000 tested, under 10 active; AID 1467;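 also: 0% = full activity with enzyme and -100% = basal without enzyme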
# Target sequence (P06280 whole entry, looked up): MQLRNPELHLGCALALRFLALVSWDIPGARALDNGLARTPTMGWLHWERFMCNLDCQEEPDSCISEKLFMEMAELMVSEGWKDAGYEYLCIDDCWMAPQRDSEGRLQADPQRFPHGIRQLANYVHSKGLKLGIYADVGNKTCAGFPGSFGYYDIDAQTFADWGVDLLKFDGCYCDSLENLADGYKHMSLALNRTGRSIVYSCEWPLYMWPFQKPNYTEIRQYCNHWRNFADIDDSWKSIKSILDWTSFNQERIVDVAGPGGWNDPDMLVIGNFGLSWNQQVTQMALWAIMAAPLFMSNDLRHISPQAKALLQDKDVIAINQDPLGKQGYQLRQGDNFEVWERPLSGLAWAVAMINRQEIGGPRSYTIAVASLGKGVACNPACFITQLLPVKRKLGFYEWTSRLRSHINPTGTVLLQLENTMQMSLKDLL
# HttQ103 aggreg: reduces HttQ103-GFP aggregates in PC12 cells; Potency, µM (series often up to 46.1 µM), without a hit: at the highest dose activity change, negative = inhibition, most hits filed as inhibitors; PC12 HttQ103-GFP aggregates, Acumen cytometry, 40 h; 1.1% of 220,000 active; also: potency is read from the fitted curve at half-maximal effect; % is scaled to controls: 0 for no effect and ±100 for the full control effect; nearly all actives have a fitted effect of over 60% in size
#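 Aggregates are detected as GFP objects 1–25 µm with signal 6 STDEV over background in lysates of induced PC12 cells. These carry Huntingtin exon 1 with 103 glutamines fused to GFP under an ecdysone promoter; compounds titrated.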
# The depositor's hits bear a star; ? = inconclusive; · = no result given; ! = repeats disagree; [ ] = another dose, or the depositor's remark. Calls follow the shape of the dose curve; as a rule, active = well fitted curve in the direction sought with a large enough effect; inconclusive = small, poorly fitted or top-dose-only effect, or another doubt; inactive = no such curve, though single readings can be large; an effect the other way counts as inactive or inconclusive.
SMILES,GLA spleen mod,HTT ATP protect,GLA inh pH 4.5,HttQ103 aggreg
Cc1ccc(Sc2cncc3sc(C(N)=O)cc23)cc1,-9%,·,·,·
Cc1nc(NCCc2ccccc2)c2oc3ccccc3c2n1,-13%,-44%,-1,7.9µM*
Cc1cc(N/N=C/c2c(O)ccc3ccccc23)nc(-c2ccccc2O)n1,4%,27%[10 µM],-12,10µM*
Cc1cc(C)n(-c2ccc(N3CCOCC3)nn2)n1,7%,-6%[1.9 µM],1,?
CN1CCN(S(=O)(=O)c2ccc(Sc3nnnn3-c3ccccc3)c([N+](=O)[O-])c2)CC1,5%,8%[10 µM],-7,11µM*
Cc1cc(C)c(S(=O)(=O)/N=C2/C=C(Sc3ncn[nH]3)C(=O)c3ccccc32)cc1C,-7%,-98%[10 µM],3,3.5µM*
NC(=O)c1ccc2nc(-c3ccc(Oc4ccc(Cl)cc4)cc3)[nH]c2c1,-8%,·,·,·
CN1/C(=C\C=N\NC(=O)c2cccnc2)C(C)(C)c2ccccc21,4%,-31%,?,6.3µM*
O=C(Nc1ccccc1)N1CCCC(c2nc(-c3ccc(F)cc3)no2)C1 (configuration not stated),8%,-1%,5,-17%
CCC(=O)N(CC)C1=C(O)c2ccccc2C(=O)C1=O,0%,-44%,-21,-5%
Cc1ccc(-n2c(-c3ccccc3)c[n+]3c2CCC3)cc1,3%,-37%,2,8.9µM*
CC(=O)N[C@@H]1C(O[C@H]2O[C@H](C(=O)O)C(O)[C@H](O)[C@H]2O)[C@H](O)[C@@H](CO)O[C@H]1O[C@@H]1C(C(=O)O)O[C@@H](O[C@H]2[C@H](O)[C@@H](CO)OC(O)[C@@H]2NC(C)=O)[C@H](O)[C@H]1O (some centres not stated),·,0%,·,-5%
CCN(C(=O)CSc1nc2cc(Cl)ccc2c(=O)n1Cc1ccco1)C1CCS(=O)(=O)C1 (configuration not stated),-2%,2.8µM*,4,25%
CN(Cc1ccco1)c1ncncc1-c1ccc2c(c1)OCO2,-8%,10%,·,·
N#CC(C#N)=C1C=CC=CN1/C(=C\c1ccco1)C(=O)c1ccccc1,2%,?,-18,3.2µM*
O=S(=O)(O)c1ccc2c(c1)-c1nc-2nc2[nH]c(nc3nc(nc4[nH]c(n1)c1ccc(S(=O)(=O)O)cc41)-c1ccc(S(=O)(=O)O)cc1-3)c1ccc(S(=O)(=O)O)cc21,-10%,·,·,·
CC1=C(C(=O)OCc2ccc3c(c2)OCO3)C(c2ccc(Cl)cc2)NC(=O)N1 (configuration not stated),-1%,-3%,4,1µM*
O=C1N/C(=N\N=C\c2ccc3ncccc3c2)SC1Cc1ccc(SC(F)F)cc1 (configuration not stated),-15%,-46%,-4,32%
CCC1(CC)C(=O)C2=C3C1[C@H](C(=O)OC)CC(C(=O)OC)C[C@H]3[C@H]1C(=O)N(C)C(=O)[C@H]1[C@H]2C (some centres not stated),12%,·,·,·
CCOC(=O)C1CCN(C(=O)CSc2c3c(nc4ccccc24)CCC3)CC1,9%,5%,3,3%
CC1CCCC(C)N1C(=O)c1cccc2c1-c1ccccc1/C2=N/O (configuration not stated),-2%,6%[1.9 µM],1,7.9µM*
CCC/C=N/NC(=O)c1cc(Br)ccc1O,-4%,23%[10 µM],-5,16µM*
COc1ccc(O)c(C(=O)CC(=O)c2ccc(F)cc2)c1,4%,-57%[10 µM],4,?
CCCCC[n+]1cccc2c3ccccc3ccc21,?,-97%,?,2.5µM*
COc1ccc(-c2cccc(C3CC=CC4C3C(=O)N(Cc3ccccc3)C4c3cc(C)ccc3F)c2)cc1 (configuration not stated),2%,-49%[10 µM],2,-36%[9.22 µM]
SMILES,GLA spleen mod,HTT ATP protect,GLA inh pH 4.5,HttQ103 aggreg
Cc1c(C)c2c(c(C)c1OC(=O)c1cccnc1)CC[C@@](C)(CCC[C@H](C)CCC[C@H](C)CCCC(C)C)O2,-9%,5%,·,-1%
Cc1ccc(F)c(C2C3C=CCC(c4cccc(-c5ccc(N(C)C)cc5)c4)C3C(=O)N2Cc2ccccc2)c1 (configuration not stated),4%,-38%[10 µM],3,3.2µM*
Cc1ccc(C#N)cc1,-9%,-7%,·,·
CC[n+]1c(C=C2C=C(C)OC(C)=C2)sc2ccccc21,1%,-97%,-14,4µM*
CC(=O)O[C@@]12CO[C@@H]1C[C@H](O)[C@@]1(C)C(=O)[C@H](O)C3=C(C)[C@@H](OC(=O)C(O)[C@@H](NC(=O)OC(C)(C)C)c4ccccc4)C[C@@](O)([C@@H](OC(=O)c4ccccc4)[C@H]21)C3(C)C (some centres not stated),·,-59%,·,1%
Cc1ccc2[nH]c3c(N4CCN(Cc5ccccc5)CC4)ncnc3c2c1,-1%,-102%,-7,?
CCN(CC)C(=O)c1sc(NC(=O)c2ccc(C)c([N+](=O)[O-])c2)c(C#N)c1C,-7%,-45%,-4,13µM*
Cc1cc(/C=N/n2cnnc2)c(C)n1-c1ccc(Cl)cc1,6%,12%[0.074 µM],11,14%
CCc1cc(C(C)=O)c(O)cc1OCCCCCC(C)(C)c1nn[nH]n1,7%,-82%,-5,·
CC(=O)C1=C(C)NC(SCC(=O)c2ccccc2)=C(C#N)C1CC(C)C (configuration not stated),1%,-15%[0.074 µM],-4,1.6µM*
C/C(=N\OCC(=O)Nc1ccc2c(c1)OCCO2)c1ccc2c(c1)OCCO2,1%,-13%[10 µM],1,28µM*
O=C(O)c1cccc(NC(=S)NC(NC(=O)c2cccc([N+](=O)[O-])c2)C(Cl)(Cl)Cl)c1 (configuration not stated),3%,1%[10 µM],6,15%[9.22 µM]
CCCCCCCCOc1c(OC)cc(/C=C/C(=O)N2CCN(c3ccc(C)c(C)c3)CC2)cc1OC,-17%,·,·,·
COc1ccc(C2/C=C\CN(C(=O)c3ccccc3)C(C)C(=O)N2Cc2ccc(F)cc2)cc1 (configuration not stated),5%,·,·,·
CO/N=C(\C(=O)N[C@@H]1C(=O)N2C(C(=O)O)=C(CSc3nc(=O)c(O)nn3C)CS[C@@H]12)c1csc(N)n1,·,4%[1.9 µM],·,·
CC(C)c1ccc(NC(=O)C(c2ccc3c(c2)OCO3)N2CCCCC2)cc1 (configuration not stated),-10%,-31%,-17,?
COc1ccc(CNc2ncnc3ccc(-c4c(C)noc4C)cc23)cc1,-18%,·,·,·
O=C(N/N=C/c1cc(Br)ccc1O)c1cccc(N2CCCC2=O)c1,6%,·,1,2.2µM*
CC[C@H](C)[C@H](NC(=O)[C@H](C)NC(=O)[C@H](Cc1cnc[nH]1)NC(=O)[C@@H]1CCCN1C(=O)CNC(=O)[C@H](CC(C)C)NC(=O)[C@H](CC(C)C)NC(=O)[C@H](Cc1ccc(O)cc1)NC(=O)CNC(=O)[C@H](C)NC(=O)[C@H](CO)NC(=O)[C@H](CC(N)=O)NC(=O)[C@H](CC(C)C)NC(=O)[C@@H](NC(=O)[C@H](Cc1c[nH]c2ccccc12)NC(=O)CN)[C@@H](C)O)C(=O)O,6%,·,·,·
CC(C)[C@H]1COC(c2cc(Cl)cc(Cl)c2)=N1,-4%[119 µM],-14%[96.6 µM],-2,·
Cc1cc(C(=O)N/N=C/c2cc([N+](=O)[O-])ccc2O)c2ccccc2n1,-2%,32%[10 µM],-3,7.1µM*
O=C(OCC1CO1)C1CCCCC1C(=O)OCC1CO1 (configuration not stated),7%,-7%,·,·
Cn1c(=O)oc2cc(S(=O)(=O)N3CCCC(C(=O)NC4CCCc5ccccc54)C3)ccc21 (configuration not stated),-1%,-29%,2,22%
Cc1ccc(-c2csc(N3CCC(NS(=O)(=O)c4ccc5c(c4)OCCO5)CC3)n2)cc1,-7%,?,-21,6.3µM*
CCCCN(C)S(=O)(=O)c1ccc(C(=O)Nc2nnc(CSC)o2)cc1,-1%,-66%,4,8.9µM*
SMILES,GLA spleen mod,HTT ATP protect,GLA inh pH 4.5,HttQ103 aggreg
Oc1ccc(N2CCN(c3ncnc4sc5c(c34)CCC5)CC2)cc1,17%,6%[10 µM],5,11µM*
Cc1ccc(O)c(C(=O)CC(=O)c2cccc(F)c2)c1,6%,-6%[10 µM],1,18µM*
CC1=C(C#N)C(NC(=O)C2CC2)(C(F)(F)F)C(=O)N1 (configuration not stated),-3%,-55%[10 µM],-5,0.32µM*
O=C(NNC(=S)Nc1cccc(Cl)c1)c1ccccc1OC(F)F,0%,·,-1,11µM*
O=C(CCCCn1c(=O)c2ccccc2n(Cc2ccc(F)cc2)c1=O)NCc1ccco1,1%,-80%[10 µM],-1,1µM*
O=[N+]([O-])c1cnc2ccccn12,-1%,4µM*,-5,7%[9.22 µM]
COc1ccc(NC(=O)Nc2nc(C)cc(C)n2)c(OC)c1,-17%,·,-1,28µM*
N#CC(c1ccccc1)c1ccc2c(C(F)(F)F)cc(C(F)(F)F)nc2n1 (configuration not stated),4%,-70%,0,22µM*
O=C(c1ccco1)N1CCC2(CC1)CN(c1ccccc1)C2,-4%,0%,·,·
CC1=CC[C@@]2(CO)COC(c3ccccc3O)C1C2 (some centres not stated),-1%,-16%,1,·
Cc1cccc(N2CCN(C(=O)c3ccc(NS(=O)(=O)c4c(C)noc4C)cc3)CC2)c1C,6%,8%[10 µM],-1,20µM*

# Compound activity as filed in PubChem BioAssay.
